This is an account of results in PubChem BioAssay (Tox21).

The structures appear in SMILES notation. Active and inactive are the calls of the source. Calls come from the whole dose curve; as a rule, active = well fitted curve in the direction sought with a large enough effect in the repeat runs; inconclusive = weak or mixed curves; inactive = flat fitted curve, though single readings scatter.

A short description of this assay: qHTS assay to test for compound auto fluorescence at 590 nm (red) in HEK293 cells (AID 720679). To be noted: red autofluorescence 540/590 nm; series mostly up to 91.3 µM. From the text:
National Center for Advancing Translational Sciences [NCATS]
NIH Chemical Genomics Center [NCGC]
U.S. Environmental Protection Agency [EPA]
National Institutes of Environmental Health Sciences [NIEHS]
National Toxicology Program [NTP]
U.S. Food and Drug Administration [FDA]
Compound auto fluorescence often interferes with screening of the compound library against various biological targets and signaling pathways. Some of these compounds may have fluorophoric properties. Such properties may interfere with the assay outputs resulting in false positives and/or negatives. To decrease such complications and ensure the compound activities are relevant in terms of biological response, the Tox21 10K compound library was screened for auto fluorescence.
From the fluorophores used as reporter signals in our screening assays, the auto fluorescence equivalencies of compounds against three fluorophores have been evaluated: Triamterene, Fluorescein and Rose Bengal sodium for blue, green and red fluorescence, respectively. The fluorescence intensities were measured using Excitation/Emission wavelengths at 405/460nm, 485/535nm and 540/590nm for blue, green and red labels, respectively. This assay includes the red fluorescence data.
Tox21 Assay Protocol Summary:
2,000 HEK293 cells in 5 uL of culture medium containing 10% dialyzed FBS per well were dispensed into black wall/clear bottom 1536-well plates using a Multidrop Combi Dispenser (Thermo Scientific). The assay plates were incubated for 4-5 hr at 37C to allow cell attachment to the well bottom, followed by the transfer of 23 nL compound or DMSO vehicle by a pintool work station (Kalypsys, San Diego, CA). After the assay plates were incubated overnight at 37C and 5% CO2, fluorescence intensities in the assay plates were measured by an Envision (PerkinElmer, Shelton, CT) plate reader using three labels for measuring blue, green and red fluorescence at […] 460, 535 and 590nm respectively.
A general note: qHTS replaces the single test concentration by a dilution series.
Turning to `OC1CCCC1`, the molecule was called inactive.

For the molecule `CC[Si](OC(C)=O)(OC(C)=O)OC(C)=O`, the call was inactive. As for `CCCCCCCCC`, the entry is “inactive”; as for `O=c1c(-c2ccc(O)cc2)coc2cc(O)ccc12`, “inactive”. As for `Oc1ccc2ccccc2c1N=Nc1ccccc1`, the entry is “inactive”. Take `Nc1c(S(=O)(=O)O)cc(Br)c2c1C(=O)c1ccccc1C2=O`: the result was inactive.

Take `CC1COc2ccccc2N1C(=O)C(Cl)Cl` (stereo not given): the molecule was classed as inactive.

As for `O=[N+]([O-])C(CO)(CO)CO`, the molecule was classed as inactive. As for `CC1=C(CC(=O)O)c2cc(F)ccc2/C1=C\c1ccc(S(C)=O)cc1` (stereo not given), the entry is “inactive”.

Regarding `CCCCC(CC)COC(=O)CCCCCCCC(=O)OCC(CC)CCCC` (stereo not given), the molecule was called inactive.

For `CC1(C)CC(N=C=O)CC(C)(CN=C=O)C1` (stereo not given), the molecule was classed as inactive. Consider `OCCOCCOCCOCCO`, for which the molecule was classed as inactive. Turning to `C=C(C)C(=O)OCCCCCC`, the molecule was classed as inactive. For `CCCCC(CC)COC(=O)/C=C\C(=O)OCC(CC)CCCC` (stereo not given) the value was “inactive”; for `Oc1ccc2ccccc2c1`, “inactive”. For the molecule `NCCNCCNCCNCCN`, the result was inactive. For `CC#C[C@]1(O)CC[C@H]2[C@@H]3CCC4=CC(=O)CCC4=C3[C@@H](c3ccc(N(C)C)cc3)C[C@@]21C` the value was “inactive”; for `c1ccc2[nH]cnc2c1`, “inactive”; for `NCc1cccc(CN)c1`, “inactive”.

In the case of `OCC#CCO`, the molecule was classed as inactive. For the molecule `O=S(=O)(O)c1cc(S(=O)(=O)O)c2c(N=Nc3ccccc3)c(O)ccc2c1`, the molecule was called inactive. For `CC(C)(N=C=O)c1cccc(C(C)(C)N=C=O)c1` the value was “inactive”. `COCC(C)O` (stereo not given): the result was inactive. For `CC(C)Cc1ccccc1` the value was “inactive”; for `CC(=O)CCc1ccccc1`, “inactive”; for `CC(C)(C)C(=O)C1C(=O)c2ccccc2C1=O`, “inactive”.

As to `c1ccc2ccccc2c1`, the molecule was classed as inactive. For `COC(=O)c1ccccc1O` the value was “inactive”; for `CCC(C)C=O` (stereo not given), “inactive”. For `CC1=CC[C@H]2C[C@@H]1C2(C)C` the value was “inactive”; for `O=C1N=C(O)CN1/N=C/c1ccc(-c2ccc([N+](=O)[O-])cc2)o1`, “inactive”. For `S=c1nc[nH]c2nc[nH]c12` the value was “inactive”; for `Nc1nc2ncc(CNc3ccc(C(=O)N[C@@H](CCC(=O)O)C(=O)O)cc3)nc2c(=O)[nH]1`, “inactive”. Turning to `CC1(C)O[C@@H]2C[C@H]3[C@@H]4C[C@H](F)C5=CC(=O)CC[C@]5(C)[C@H]4[C@@H](O)C[C@]3(C)[C@]2(C(=O)CO)O1`, the call was inactive. Take `C=C(C)C(=O)OCCCCCCCCCCCC`: the result was inactive. As to `O=C(O)c1cc(-c2ccccc2)nc2ccccc12`, the result was inactive. Regarding `Nc1cc(-c2ccncc2)c[nH]c1=O`, the molecule was classed as inactive. As for `CC(C)NCC(O)COc1cccc2ccccc12` (stereo not given), the entry is “inactive”; as for `CCOC(=O)C1OC1c1ccccc1` (stereo not given), “inactive”. As for `C/C=C(C)/C=C/C=C(C)C`, the molecule was called inactive.
